Screening results deposited in PubChem by National Center for Advancing Translational Sciences (NCATS).
Tb PFK block: qHTS Assay to Find Inhibitors of T. brucei phosphofructokinase; T. brucei PFK, ADP-Glo luminescence; Potency, µM (series often up to 57.5 µM), inactives show at the highest dose activity, negative = inhibition, hits mostly inhibitors; hit rate 0.17% among 330,000; AID 485367, 2010;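 note: 0% = uninhibited 1x PFK enzyme wells and -100% = no-enzyme wells; nearly all actives have a fitted effect of over 60% in size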
Target sequence (O15648 whole entry, looked up): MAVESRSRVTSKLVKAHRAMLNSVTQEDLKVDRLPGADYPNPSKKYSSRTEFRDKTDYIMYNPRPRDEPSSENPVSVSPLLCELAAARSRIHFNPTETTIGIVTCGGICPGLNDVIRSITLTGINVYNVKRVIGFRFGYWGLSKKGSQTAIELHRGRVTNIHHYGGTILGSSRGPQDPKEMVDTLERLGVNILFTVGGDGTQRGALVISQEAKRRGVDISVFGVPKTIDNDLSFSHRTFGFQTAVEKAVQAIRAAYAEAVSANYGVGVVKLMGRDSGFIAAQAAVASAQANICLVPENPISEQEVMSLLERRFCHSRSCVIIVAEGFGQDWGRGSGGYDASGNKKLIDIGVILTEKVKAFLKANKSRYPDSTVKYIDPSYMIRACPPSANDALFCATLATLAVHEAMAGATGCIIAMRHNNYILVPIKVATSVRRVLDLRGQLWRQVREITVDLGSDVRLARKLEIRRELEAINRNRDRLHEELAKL
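Luminescent ADP detection (ADP-Glo, two-step: ATP depletion then ADP-to-ATP conversion for luciferase) reported PFK activity after 45 min room-temperature reaction of 1.25 nM enzyme with 0.5 mM F6P and 0.1 mM ATP at pH 8.0.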
Rango complex inh: qHTS Assay for Inhibitors of Rango (Ran-regulated importin-beta cargo) - Importin beta complex formation; Importin subunit beta-1 (Homo sapiens), Q14974; Rango CFP/YFP FRET sensor + importin beta, 45 min; Potency, µM (titrated, usually from 92.2 µM), without a hit: at the top dose inhibition of complex formation; hit rate 0.031% among 340,000; AID 540263, 2011; calls by dose curve;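 note: 0% = DMSO wells and 100% = buffer wells lacking importin beta; nearly all actives have a fitted effect of over 15% in size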
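Inhibition scored from the CFP 486 nm/YFP 530 nm FRET ratio 45 min after adding 0.125 microM importin beta to 50 nM Rango biosensor preincubated 5 min with compound (room temperature, PBS with DTT, Tween-20, BSA). No-importin wells as positive control.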
ELG1 DNA repair: qHTS screen for small molecules that inhibit ELG1-dependent DNA repair in human embryonic kidney (HEK293T) cells expressing luciferase-tagged ELG1; hit rate 2.3% among 330,000; HEK293T ELG1-luciferase reporter, luminescence, 16 h; DNA damage induced by 5-fluorouridine; Potency, µM (highest dose often 46.1 µM), without a hit: at the highest dose activity change, negative = inhibition, actives largely listed as inhibitors; AID 504467, 2011; note: % is set by controls: 0 for no effect and ±100 for the full control effect; nearly all actives have a fitted effect of over 55% in size
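Reporter activity after DNA damage by 5-fluorouridine is monitored. Compound-treated cells incubate 16 hr at 37 °C, then ONE-Glo is added for 30 min before luminescence reading.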
Rango release inh: qHTS Assay for Inhibitors of RanGTP induced Rango (Ran-regulated importin-beta cargo) - Importin beta complex dissociation; Snurportin-1 (Homo sapiens) + GTP-binding nuclear protein Ran (Homo sapiens) + Importin …; Biochemical FRET Rango-importin beta, RanGTP-induced dissociation; Potency, µM (doses to about 46.1 µM), inactives show top-dose activity change, negative = inhibition; hit rate 0.071% among 340,000; AID 540253, 2011; calls by dose curve; note: % of control where 0% means no effect; nearly all actives have a fitted effect of over 45% in size
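Rango FRET biosensor (snurportin-1 IBB flanked by N-terminal EYFP and C-terminal CFP10) at 0.1 uM, with 0.25 uM importin beta in PBS, 1mM DTT, 0.02% Tween-20, 0.1% BSA. 0.6 uM Ran, 2mM GTP and 0.2 uM RCC1 were then added for 45 min at room temperature. Inhibition read as loss of FRET rise.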
PKM2 activator: qHTS Assay for Activators of Human Muscle isoform 2 Pyruvate Kinase | Pyruvate kinase PKM (Homo sapiens), P14618 | Potency, µM (doses to about 57.5 µM), for inactives: at the highest dose activation, actives largely listed as activators | purified PKM2, Kinase-Glo ATP luminescence, activation; response scale: 0% is enzyme alone, no compound | AID 1631, 2009 | hit rate 0.34% among 260,000; note: % is set by controls: 0 for no effect and ±100 for the full control effect; nearly all actives have a fitted effect of over 55% in size
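Purified hPK-M2 (>95%) run at intermediate activity with 0.1 mM ADP and 0.5 mM PEP in 50 mM imidazole pH 7.2, KCl, MgCl2; 1 h room temperature. ATP formed read by Kinase-Glo luminescence; normalized to uninhibited and no-enzyme controls.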
Tb PGK inh: qHTS Assay to Find Inhibitors of Phosphoglycerate Kinase. Phosphoglycerate kinase, glycosomal (Trypanosoma brucei brucei), P07378. PGK/GAPDH coupled, Kinase-Glo luminescence, 60 min. Potency, µM (titrated, usually from 57.5 µM), for inactives: at the top dose activity change, negative = inhibition, usual class: inhibitors. hit rate 0.043% among 380,000; note: % is set by controls: 0 for no effect and ±100 for the full control effect; nearly all actives have a fitted effect of over 60% in size
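Recombinant glycosomal PGK reaction used 1,3-bisphosphoglycerate generated in-well by GAPDH (100nM final) in 100mM TEA pH 7.6, 5mM MgCl2, 0.01% Tween-20. After 60 minutes at room temperature, ATP was read by Kinase-Glo Plus luminescence end-point.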
An asterisk follows results filed as active; i = inactive; u = inconclusive; x = not tested or not shown. Hits are enriched below; roughly 2.4% of the tested compounds scored in any of these assays. Unless noted, calls come from the whole dose curve; as a rule, active = well fitted curve in the direction sought with a large enough effect; inconclusive = small, poorly fitted or top-dose-only effect, or another doubt; inactive = no such curve, though single readings can be large; an effect the other way counts as inactive or inconclusive. Potency is the fitted concentration of half-maximal effect.

SMILES	Tb PFK block	Rango complex inh	ELG1 DNA repair	Rango release inh	PKM2 activator	Tb PGK inh
Cn1c(=O)c2c3c(sc2n2c(SCC(N)=O)nnc12)CC(C(C)(C)C)CC3 (stereo not given)	2.5%	0.0%	23.1µM*	-6.2%	-2.3%	-0.4%
Cc1cc(NS(=O)(=O)c2ccc(NC(=O)c3cc(-c4cccnc4)nc4ccc(Cl)cc34)cc2)no1	2.3%	4.8%	-3.3%	0.4%	0.5%	-4.3%
Cc1cccc(N2CCN(C(=O)CCc3nnc4n(CC(C)C)c(=O)c5ccccc5n34)CC2)c1C	x	x	x	x	x	9.4%
CSc1nc(C)c2cc(C)oc2n1	1.7%	0.5%	7.6%	-20.6%	-31.7%	-4.5%
COc1c(O)cccc1/C=N/NC(=O)Cn1ccnc1C	5.4%	-1.6%	23.1µM*	-17.5%	-1.2%	1.7%
Cc1cc(C)n(CC(=O)Nc2cc(F)ccc2F)c(=O)c1C#N	x	x	x	x	x	5.9%
COc1ccc(O)c(-c2[nH]ncc2C(=O)c2ccccc2)c1	-0.6%	-3.1%	23.1µM*	1.7%	3.9%	1.4%
O=S(=O)(Nc1ccc(Cl)cc1)c1ccc2c(c1)CCO2	-1.1%	0.4%	-2.1%	-11.4%	17.8µM*	2.2%
Cc1cccc(N2CCN(C(=O)CS(=O)(=O)c3cccc4nsnc34)CC2)c1C	x	x	x	x	x	-8.3%
O=C(O)c1ccccc1NS(=O)(=O)c1ccc(N/N=C/c2ccc(O)c(O)c2)c([N+](=O)[O-])c1	x	-0.8%	x	13.8%	x	35.5µM*
CCOc1cc(/C=C2\C(=O)N(CCc3ccc(OC)c(OC)c3)C(C)=C2C(=O)OC)ccc1O	-3.4%	-7.0%	1.64µM*	-26.9%	-32.3%	-10.7%
CCc1ccc2c(c1)c(=O)c(S(=O)(=O)c1ccc(F)cc1)cn2CC(=O)Nc1ccc(C)cc1C	x	x	x	x	x	-3.0%
O=C(Nc1cccc(S(=O)(=O)Nc2ccccc2F)c1)c1ccc2ccccc2n1	-28.8%	0.0%	u	-6.4%	-15.7%	-11.1%
Cc1cc(C(=O)Nc2ccncc2)c2ccccc2n1	1.1%	6.0%	23.1µM*	-9.1%	3.0%	-10.3%
CC(=O)c1ccc(N2C(=O)N(Cc3ccc(F)cc3)c3ccccc3S2(=O)=O)cc1	x	x	x	x	x	-3.6%
COc1ccc2nc(NC(=O)C3CCCN(S(=O)(=O)c4cccc5nonc45)C3)sc2c1 (stereo not given)	0.8%	-4.7%	25.9µM*	3.3%	6.3%	-0.3%
c1csc(CSc2nnc3sc4ccccc4n23)c1	0.3%	0.7%	u	17.6%	15.8µM*	-0.2%
O=C(O)c1cc2c(cc1NC(=O)C1CCCC1)OCCO2	11.7%	3.3%	7.7%	-15.4%	x	-6.6%
CCn1c(COc2ccc(Cl)cc2)nnc1SCc1nc2ccccc2[nH]1	-3.0%	-3.8%	u	0.9%	1.6%	1.2%
Cc1cc(NC(=O)c2cc(-c3cccnc3)nc3c(C)c(C)ccc23)no1	-2.8%	-4.0%	23.1µM*	3.4%	0.4%	-6.8%
COc1ccc(-c2nc(-c3ccc4c(c3)OCO4)[nH]c2-c2ccc(OC)cc2)cc1	7.7%	-6.3%	18.4µM*	-6.5%	-8.4%	i
